Most compounds without a hit are left out; they make up all but 1.2% or so of the library.
bovine MsrA act: bovine methionine sulfoxide reductase A activation; purified bovine MsrA, absorbance read-out; activation, % at 10.6 µM; 360,000 compounds, 0.3% hits; AID 602163; in the data active = activation above about 7.5%
NPR1 activator: GC-A (human) enzyme activation | P16066 | HEK293 GC-A cells, cGMP TR-FRET, EC30 ANP; 0% at EC30 ANP, 100% saturating ANP | activation, % at 10 µM | 370,000 compounds, 0.14% hits; in the data active = activation above about 40%
NPR2 activator: GC-B (human) receptor activation; P20594; HEK293-GC-B cells, CNP EC30, cGMP TR-FRET; 0% at EC30 CNP, 100% saturating CNP; activation, % at 10 µM; 370,000 compounds, 0.11% hits;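 active = activation at 10 µM reaching about 35% in either raw or pattern-adjusted values, limit read from the data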
Target sequence (P20594 whole entry, looked up): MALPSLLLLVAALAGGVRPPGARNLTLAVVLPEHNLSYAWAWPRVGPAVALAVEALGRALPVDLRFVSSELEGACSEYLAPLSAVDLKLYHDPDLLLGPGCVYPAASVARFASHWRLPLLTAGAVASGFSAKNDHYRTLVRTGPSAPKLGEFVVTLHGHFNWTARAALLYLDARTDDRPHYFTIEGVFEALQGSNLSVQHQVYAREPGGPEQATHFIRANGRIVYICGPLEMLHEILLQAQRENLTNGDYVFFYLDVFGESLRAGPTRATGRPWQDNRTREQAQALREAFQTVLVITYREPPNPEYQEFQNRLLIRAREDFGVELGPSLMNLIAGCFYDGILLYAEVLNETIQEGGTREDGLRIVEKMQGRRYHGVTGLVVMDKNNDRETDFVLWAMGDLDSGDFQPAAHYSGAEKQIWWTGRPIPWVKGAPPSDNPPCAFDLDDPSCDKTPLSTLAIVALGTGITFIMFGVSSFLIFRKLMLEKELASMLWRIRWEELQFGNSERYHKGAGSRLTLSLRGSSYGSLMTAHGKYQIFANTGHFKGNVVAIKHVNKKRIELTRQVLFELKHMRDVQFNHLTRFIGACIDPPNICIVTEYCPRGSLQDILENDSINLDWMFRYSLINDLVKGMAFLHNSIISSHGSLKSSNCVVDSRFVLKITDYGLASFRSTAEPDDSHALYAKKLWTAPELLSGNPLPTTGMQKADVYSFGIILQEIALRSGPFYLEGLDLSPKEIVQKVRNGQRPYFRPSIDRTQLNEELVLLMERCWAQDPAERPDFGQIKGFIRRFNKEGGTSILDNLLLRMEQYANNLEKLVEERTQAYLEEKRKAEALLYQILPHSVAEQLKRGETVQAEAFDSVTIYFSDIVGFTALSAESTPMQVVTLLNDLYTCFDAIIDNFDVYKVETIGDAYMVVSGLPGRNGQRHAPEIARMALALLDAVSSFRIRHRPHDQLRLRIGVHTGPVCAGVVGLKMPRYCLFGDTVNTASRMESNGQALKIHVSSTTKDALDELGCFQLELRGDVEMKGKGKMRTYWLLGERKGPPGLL
MsrA inhibitor: inhibitors of bovine MsrA. purified bovine MsrA, absorbance read-out. inhibition, % at 15.5 µM. 360,000 compounds, 0.75% hits. AID 651718; in the data active = inhibition above about 4.5%
Hits are given with their value; n = inactive; x = not tested or not shown.

SMILES | bovine MsrA act | NPR1 activator | NPR2 activator | MsrA inhibitor
CCCCCn1c(NC2CCCCC2)nc2c1c(=O)[nH]c(=O)n2C | n | 48 | n | n
CCOc1cc(N2CCOCC2)c(OCC)cc1NC(=O)COC(=O)c1ccc([N+](=O)[O-])o1 | n | n | 37 | n
N#CCCN1CCN(C(=S)c2ccc(-c3cccc(Cl)c3)o2)CC1 | n | n | 73 | n
C[C@@H]1OC(C2CCCCC2)N(C)[C@H]2C[C@H]3c4cc(-c5ccc6c(c5)OCO6)ccc4CCN3C[C@@H]12 (some centres not stated) | x | n | n | x
Cc1ccc(C(=O)Nc2scc(-c3ccccc3)c2C(=O)O)o1 | n | n | n | 4.6
COc1ccc(COc2cc(-c3cccc(OC)c3)nc3ccc(NC(=O)c4ccc(OC)cc4)cc23)cc1 | n | n | n | n
CN(C)c1cccc(/C=C2\CC3(OC(=O)c4ccco4)CCCN2C3)c1 (configuration not stated) | x | n | n | x
CCS(=O)(=O)N1CCN(c2ccc([N+](=O)[O-])c(NC(C)c3ccccc3)c2)CC1 (configuration not stated) | n | n | n | 7.3
CCCc1ccc(Oc2cn[nH]c2-c2ccc(O)cc2O)cc1 | n | 40.1 | n | n
C#CCCC(=O)O[C@H]1CCC[C@@]2(C(=O)N(Cc3ccccc3)c3ccccc32)[C@H]1NC(=O)CCc1ccccc1 | x | n | n | x
CCCOc1cccc(C2/C(=C(/O)c3ccc(OC)cc3)C(=O)C(=O)N2CCN(C)C)c1 (configuration not stated) | n | n | n | n
Cc1ccc(CNC(=O)CS(=O)Cc2nc(-c3ccccc3C)oc2C)cc1 (configuration not stated) | n | n | 111 | n
Cc1ccc(-c2cc(-c3nnc(SCC(=O)Nc4ccc(OCc5ccccc5)cc4)n3N)[nH]n2)cc1 | x | n | n | x
CC1(C)Cc2c(c(=S)nc(-c3ccccc3)n2CCN2CCOCC2)CO1 | n | n | n | 4.6
Cc1ccc(C)c(/C(O)=C2\C(=O)C(=O)N(Cc3cccnc3)C2c2cccnc2)c1 (configuration not stated) | n | n | n | 4.8
O=C(NCc1ccc(C(=O)N2CCCC2)cc1)c1cccc(Br)c1 | x | n | n | x
COC(=O)c1ccc(Cn2cnc3c(sc4nc(N5CCOCC5)c5c(c43)CCCC5)c2=O)o1 | n | 41.0 | 48.6 | n
Cn1c(=O)c2[nH]c(N=NN3CCCCC3)nc2n(C)c1=O | n | n | n | n
CCCCN1CCN(C(=O)c2ccc(CNC(=O)c3cccc(Br)c3)cc2)CC1 | x | n | n | x
Cc1cccc(Nc2nnc(-c3ccc(N4CCOCC4)c([N+](=O)[O-])c3)c3ccccc23)c1 | n | n | 48 | n
N#Cc1nc(Nc2cc(F)cc(F)c2)c2ncn(CC(F)F)c2n1 | n | n | n | n
CC(=O)Nc1cccc(Oc2ncnc3scc(-c4ccccc4)c23)c1 | n | n | 46 | n
CCC[C@H]1[C@@H](NC(=O)c2ccc(Cl)cc2)CC[C@@]23CCCN2C(=O)CCC[C@@H]13 | x | n | n | x
CN(Cc1ccccc1)C(=O)OCc1cn(Cc2cccc(F)c2)nn1 | x | n | n | x
CC1C(=O)N(Cc2cn(CCC3OCCO3)nn2)CCS(=O)(=O)N1Cc1ccc(-c2ccc(Cl)cc2)cc1 (configuration not stated) | n | 49 | n | n
SMILES | bovine MsrA act | NPR1 activator | NPR2 activator | MsrA inhibitor
COc1ccccc1-c1cc(C(F)(F)F)nc(S(=O)(=O)CCCC(=O)NC(C)C)n1 | n | 73 | n | n
Fc1ccccc1/C=N/n1c(C2CCCCC2)n[nH]c1=S | n | n | n | n
CC(=O)NNC(=S)NC(=O)c1ccc(C)cc1 | n | n | n | n
COc1cc(/C=C2\SC(=S)N(N3CCOCC3)C2=O)ccc1O | n | n | n | n
O=C(Cc1cccc2ccccc12)Nc1ccc(-c2cc3ccccc3oc2=O)cc1 | n | n | n | 5.3
CCOc1ccc(CCNC(=O)c2cc3sccc3n2Cc2ccccc2)cc1OCC | x | n | n | x
Cc1c(NS(=O)(=O)c2cccc(C(=O)OCC(=O)c3ccc(Cl)cc3)c2)c(=O)n(-c2ccccc2)n1C | n | 61.1 | n | n
N#Cc1c2c(c(Nc3ccccc3)n3c1nc1ccccc13)CCC2 | n | 54 | n | n
Clc1ccc(-c2nc(-c3ccncc3)no2)c(Cl)c1 | n | 46 | n | n
CSCC[C@H](NC(=O)[C@H](Cc1ccccc1)n1c(=O)[nH]c2ccccc2c1=O)C(=O)N1CCC[C@H]1C(=O)O | n | n | 83.3 | n
COc1ccccc1-c1cc(C(F)(F)F)nc(S(=O)(=O)CCCC(=O)Nc2cc(C)on2)n1 | n | 76 | n | n
CCOC(=O)C1CCN(C(=O)c2ccc(C)o2)CC1 | n | n | n | n
CCOC(=O)CSc1nc(-c2ccccc2)ns1 | n | 55 | n | n
Cc1ccc(S(=O)(=O)N2CC[C@@]3(Cc4ccccc4)Cc4ccccc4C[C@@H]23)cc1 | x | n | n | x
COCCn1c(SCC(=O)NC(=O)NC(C)C)nc2ccccc21 | n | 42 | n | n
Cc1[nH]nc(-c2ccc(O)cc2O)c1-c1ccc(Cl)cc1 | n | 69.6 | n | n
COc1ccccc1-c1cc(C(F)(F)F)nc(S(C)(=O)=O)n1 | n | 77 | n | n
O=c1c2sc3nc(N4CCOCC4)c4c(c3c2ncn1CCc1ccccc1)CCCC4 | n | n | n | n
CC(C)Nc1nc(Cl)nc(N(C#N)CN2C(=O)c3ccccc3C2=O)n1 | n | 48 | 48 | n
Nc1sc(Cc2ccccc2)cc1C(=O)c1c(-c2ccccc2)[nH]c2ccccc12 | x | 60.4 | n | n
O=C(CSc1ncnc2c1oc1ccccc12)Nc1ccccc1F | n | 63 | n | n
Oc1ccc(N=Cc2ccc(-c3cccs3)s2)cc1 | n | n | n | 5.2
COc1cccc(OC)c1C(=O)Nn1c(C2CCC2)nc2ccccc2c1=O | 9.4 | n | n | n
CCOC(=O)c1ccc(NC(=O)Cn2ncc(Cl)c(Cl)c2=O)cc1 | n | 60.7 | n | n
CCOC(=O)/C(C#N)=C/c1ccc(OC)c(OC)c1 | n | n | n | n
SMILES | bovine MsrA act | NPR1 activator | NPR2 activator | MsrA inhibitor
Cc1cc(C)nc(NC(=S)N2CCN(c3ncc(C(F)(F)F)cc3Cl)CC2)c1 | x | n | n | x
COc1ccc(-c2cc(C(=O)NN=Cc3ccccc3[N+](=O)[O-])[nH]n2)cc1 | x | n | n | x
O=C(NCc1ccccc1)[C@@H]1CCCN1C(=O)[C@H]1CCCN1C(=O)C1CCCCC1 | x | n | n | n
COC1=C[C@H](C(=O)NCc2ccc(Br)cc2)C(C)C(c2ccccc2)CC1=O (some centres not stated) | x | n | n | x
CCOC(=O)CN1C(=O)S/C(=C/c2ccc3c(c2)n(C)c(=O)n3C)C1=O | n | n | n | n
COc1ccc(Cl)c2c1[nH]c1nc(SCc3cccnc3)nnc12 | n | n | 43 | n
CCC(NC(=O)Cc1cccs1)c1ccccc1 (configuration not stated) | n | n | 68.3 | n
CCOc1ccc(C=Nn2c(-c3cccc(OC(C)C)c3)n[nH]c2=S)cc1 | x | n | n | x

Assay outcomes: PubChem, several laboratories
